Test results from PubChem BioAssay (NCI).
“And” between values parts separate entries of the source, which are not always exact repeats. Identical values can stand only once. About 83,000 compounds went through this panel and 20% of them were active in at least one assay; those are over-represented in the sample as a whole.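 Note: values are percent growth. 100 is the growth of untreated cells, values between 100 and 0 indicate rising inhibition; between -100 and 0 indicates cell death.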 The source made the active and inactive calls. How the source made its calls: active means growth percent below 10; inactive means the rest.

These compounds were tested on HL-60(TB) leukemia (assay: NCI-60 one-dose screen, 48 h (100 = growth as untreated, 0 = no growth, -100 = all killed)). Conditions: 10 µM unless noted.
In the case of `O=C(Nc1cccc(Cl)c1)Nc1cccc(Cn2c(=O)[nH]c3ccc(Oc4ncccn4)cc3c2=O)c1`, the growth is reported as 45.3% (inactive). In the case of `CCOc1nc(-c2ccccc2)cc2c(O)c(C(=O)N/N=C/c3ccccc3)[nH]c(=O)c12`, the growth is reported as 101% (inactive). With `CC1(C)Cc2c(sc3ncn4nc(-c5ccc(O)cc5)nc4c23)CO1` the growth was 62.1% (inactive). For `Nc1nc(N)nc(NCc2ccccc2)n1`, the growth was 98.6% (inactive). With `O=C(Nc1nc2ccc(S(=O)(=O)Nc3ccc(C4(C(F)(F)F)CC4)cc3)cc2[nH]1)c1cnccn1` the growth was -12.2% (active). For `NC(=O)c1cccc(-n2ccc3cc(NC(=O)Nc4ccc(Cl)c(C(F)(F)F)c4)ccc32)n1`, the growth was 99.3% (inactive). For `O=S(=O)(Nc1ccc(Cl)cc1)c1ccc(-c2cnc(C3CC3)o2)cc1`, the growth was -36.7% (active). `CCn1ccnc1C(=O)/C=C/c1ccc(CC(=O)Nc2ccc(F)cc2)cc1` was tested, and the growth was 27.9% (inactive). `N/N=C(\C(=N\N)c1ccccc1)c1ccccc1` was tested, and the growth was 84.7% (inactive). With `O=C(Cc1ccccc1)Nc1nc(O)c(/C=C2\C(=O)C=Cc3ccccc32)s1` the growth was 103% (inactive). For `CCN(CC)c1ccc2c(cc1=O)[C@@H](NC(C)=O)CCc1cc(OC)c(OC)c(OC)c1-2`, the growth was -56.8% (active). With `O=C(Nc1ccc(Oc2cccc(F)c2)c(Cl)c1)c1cccnc1` the growth was 12.1% (inactive). In the case of `C=C1C(=O)O[C@H]2[C@H]1CC/C(Cn1cc(CNC(=O)c3cc4ccccc4[nH]3)nn1)=C\CC[C@@]1(C)O[C@@H]21`, the growth is reported as -20.8% (active). `Cc1ccc(C(=O)Nc2ccc(Cl)cc2C(=O)NCc2ccccc2)cc1` was tested, and the growth was 51.9% (inactive). For `Fc1ccc(-n2cc(COc3ncnc4sc5c(c34)CCCC5)nn2)cc1Cl`, the growth was 101% (inactive). For `CC1=C(/C=C/C(C)=C/C=C/C(C)=C/C(=O)O)C(C)(C)CCC1`, the growth was 79.2% (inactive) and 46.2% (inactive) and 67% (inactive). For `Clc1ccc2c(c1)c(-c1ccccc1)nc1nncn12`, the growth was 112% (inactive). With `COc1ccc(-c2nc3sc(-c4ccccc4)c(-c4ccccc4)n3c2/C=C/C(=O)c2ccccn2)cc1` the growth was 50.5% (inactive). In the case of `S=C1CCSC(=S)N1CCCN1C(=S)CCSC1=S`, the growth is reported as 36.5% (inactive). In the case of `C=C(C)[C@@H]1CC[C@]2(C)[C@H](CC=C3[C@@H]4[C@@H](C)[C@H](C)CC[C@]4(C(N)=O)CC[C@]32C)[C@@]1(C)CCC#N`, the growth is reported as -28.7% [100 µM] (active). In the case of `Oc1ccc(/C=N/Nc2nnc(N/N=C/c3ccc(O)cc3O)c3ccccc23)c(O)c1`, the growth is reported as -62.2% (active). With `O=C(NCCCl)c1cc(Cl)cc(Cl)c1` the growth was 95.5% (inactive). In the case of `O=C(CSc1nc2ccc([N+](=O)[O-])cc2[nH]1)Nc1ccc(F)cc1`, the growth is reported as 71.6% (inactive). `O=C(N/N=C/c1ccccc1O)c1ccncc1` was tested, and the growth was 29.8% (inactive). For `O=C(NCc1ccc(Cl)cc1Cl)C1CCC(=O)N1c1cccs1` (centres undefined), the growth was 99% (inactive). With `CCSc1nnc(NC(=O)COc2ccc(Cl)cc2C)s1` the growth was 108% (inactive). In the case of `CCc1[nH]nc(-c2ccc(OC)cc2)c1-c1ccccc1OCCN(CC)CC`, the growth is reported as 92.8% (inactive). For `NC(CCc1nc2ccccc2c(=O)[nH]1)C(=O)O` (centres undefined), the growth was 103% (inactive). `O=C(O)c1ccc(CNS(=O)(=O)c2ccc3ccccc3c2)cc1` was tested, and the growth was 68.1% (inactive). For `CN1CCN(CCC=C2c3ccccc3Sc3ccc(S(=O)(=O)N(C)C)cc32)CC1`, the growth was 91.3% (inactive) and 80.6% (inactive). For `CCOC(=O)C(CCC#N)(CCC#N)C(=O)OCC`, the growth was 103% (inactive). In the case of `CO/N=C/C=C\C(=O)N/C=C/C[C@H]1/C=C/[C@H](O)/C=C\C=C\c2cccc(O)c2C(=O)O1`, the growth is reported as 23.3% (inactive) and -28.4% (active). In the case of `O=S(=O)(Nc1ccc(Cl)cc1Cl)c1ccc(-c2cnc(C3CC3)o2)cc1`, the growth is reported as -0.119% (active). `C=CC(=O)NCc1ccc(Nc2nccc(-c3ccc(N4CCCC4)c(C#N)c3)n2)cc1` was tested, and the growth was -12.9% (active). In the case of `N#Cc1c(-c2ccc(Cl)cc2)nc(NN=Cc2cccc(O)c2)nc1N1CCOCC1`, the growth is reported as 66.6% (inactive). For `O=C(NC(=S)Nc1ccc(-c2nc3ccccc3[nH]2)cc1)c1ccc2ccccc2c1`, the growth was 40.7% (inactive). For `CCCCCCCCC(C)OC(=O)c1nn(C(C)=O)c2ccccc12` (centres undefined), the growth was 99.5% (inactive). `COc1ccc(CC(C#N)c2cc3ccccc3[nH]2)cc1` (centres undefined) was tested, and the growth was 97.5% (inactive). `COC1C(OC(N)=O)C(O)C(Oc2ccc3c(O)c(NC(=O)c4ccc(O)c(CC=C(C)C)c4)c(=O)oc3c2C)OC1(C)C` (centres undefined) was tested, and the growth was 74% (inactive) and 106% (inactive).
